Test results reported in PubChem BioAssay (EPA / NIEHS).
Inconclusive results are not listed. Activity calls are given as the source filed them. Rule for the calls, unless noted: active = hit-call score of the fitted dose curve at least 0.9, where 1 is the maximum; inactive = score below 0.9.

Legend:
[1] = CCTE_Shafer_MEA_dev_network_spike_number: CCTE's Neural Network Formation Assay for Number of Network Spikes, Shafer Lab (AID 2284048);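 note: synchronized bursts across electrodes counted on days 5 7 9 12 and integrated as AUC; fit as a loss of signal meaning fewer network spikes than DMSO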
Summary of the method: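 Developing networks of primary rat cortical neurons are treated over 12 days starting at plating, with media and compound fully replaced on DIV 5 and 9. Network spike counts from four recording days are integrated as trapezoidal AUC.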

[2] = CCTE_Shafer_MEA_dev_network_spike_peak: CCTE's Neural Network Formation Assay for Mean Number of Electrodes in Network Spike, Shafer Lab (AID 2284049);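 note: fitted for loss of signal meaning fewer electrodes in network spikes than DMSO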
Summary of the method: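 Rat cortical primary culture, 1.5 x 10^5 cells/well, 48-well MEA (16 electrodes/well). Dosing day 0 through DIV 12, full media/compound exchange DIV 5, 9. AxIS adaptive spike detection; AUC over days 5/7/9/12; loss-of-signal vs DMSO.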

[3] = CCTE_Shafer_MEA_dev_spike_duration_mean: CCTE's Neural Network Formation Assay for Mean Spike Duration, Shafer Lab (AID 2284051);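 note: mean network spike duration pooled as area under curve over DIV 5 to 12 recordings; potency for a decrease in mean network spike duration versus DMSO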
Summary of the method: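 Readout is the average length of network spikes, clustered firing across electrodes, summed over DIV 5, 7, 9 and 12 as area under the curve. Neurons from rat cortex developed networks on MEA plates under continuous 12-day exposure.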

[4] = CCTE_Shafer_MEA_dev_network_spike_duration_std: CCTE's Neural Network Formation Assay for Standard Deviation of Network Spike Duration, Shafer Lab (AID 2284052);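 note: area under curve of spike duration SD across recording days 5 to 12; hits are decreases in network spike duration SD versus DMSO vehicle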
Summary of the method: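 Read-out is the trapezoidal area-under-the-curve across recordings made on days 5, 7, 9 and 12, fitted in the negative direction against DMSO baseline. Neurons were primary rat cortical cells treated from day 0, with treatment renewed at each feed.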

[5] = CCTE_Shafer_MEA_dev_per_network_spike_spike_number_mean: CCTE's Neural Network Formation Assay for Mean Number of Spikes in a Network Spike, Shafer Lab (AID 2284053);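 note: fitted as decrease in spikes per network spike relative to DMSO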
Summary of the method: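 Continuous twelve-day exposure of developing rat cortical networks grown over 16 microelectrodes per well; spontaneous firing is captured at four time points, and the per-network-spike spike number is integrated over development by trapezoidal AUC.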

[6] = CCTE_Shafer_MEA_dev_per_network_spike_spike_percent: CCTE's Neural Network Formation Assay for Percent of Spikes in a Network Spike, Shafer Lab (AID 2284054)
Summary of the method: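 Rat primary cortical cultures, 1.5 x 10^5 cells/well on MEA. Continuous compound exposure d0–12, medium/compound renewed DIV 5, 9. Network-spike spike % (0.05 s peak window), AUC over 4 recordings, DMSO baseline.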

[7] = UKN5_HCS_SBAD2_cell_viability: Viability Assessment in the University of Konstanz (UKN) Leist Lab Neurite Outgrowth Assay in human iPSC-derived immature Dorsal Root Ganglia Neurons (UKN5) (AID 2284056)
Summary of the method: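 iPSC-derived immature peripheral neurons (SBAD2) seeded on Matrigel with CHIR99021, SU5402 and DAPT, dosed 1 h later for 24 h. Viability from Hoechst H-33342 and calcein-AM live staining, high-content imaging; bidirectional fit versus DMSO.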

[8] = CCTE_Shafer_MEA_dev_LDH: CCTE's Lactate Dehydrogenase Assay for Cytotoxicity in the Neural Network Formation Assay, Shafer Lab (AID 2284068; active = hit-call score of the fitted dose curve at least 0.9, where 1 is the maximum;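 note: exposure for twelve days from plating with re-dosing on DIV 5 and 9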)
Summary of the method: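 Cytotoxicity companion to network-formation recordings: rat cortical neurons received compound over 12 days of development, re-dosed at DIV 5 and 9 feeds. Viability was inferred from LDH enzyme activity relative to DMSO.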

[9] = CCTE_Shafer_MEA_acute_AB: CCTE's Alamar Blue Assay for Cytotoxicity in the Neural Acute Assay, Shafer Lab (AID 2284069; active = hit-call score of the fitted dose curve at least 0.9, where 1 is the maximum;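 note: active compounds lower the viability signal compared with DMSO wells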)
Summary of the method: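 Metabolic activity in chemically exposed rat cortical neurons (MEA cultures, day 13/15 post-plating) measured via CellTiter Blue resazurin reduction, 544/590 nm fluorescence; fitted relative to DMSO, with signal loss indicating reduced viability.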

[10] = UKN5_HCS_SBAD2_neurite_outgrowth: University of Konstanz (UKN) Leist Lab Neurite Outgrowth Assay in human iPSC-derived immature Dorsal Root Ganglia Neurons (UKN5) (AID 2284070); settings: actives raise or lower the signal
Summary of the method: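 SBAD2 neurons, 24 h compound treatment, calcein-AM neurite area via HCS imaging; DMSO baseline, gain or loss of signal.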

[11] = CCTE_Shafer_MEA_dev_AB: CCTE's Alamar Blue Assay for Cytotoxicity in the Neural Network Formation Assay, Shafer Lab (AID 2284083; active = hit-call score of the fitted dose curve at least 0.9, where 1 is the maximum;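 note: twelve days of exposure from plating with re-dosing on DIV 5 and 9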)
Summary of the method: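 Fluorescent resazurin reduction serves as the viability read-out, with DMSO as negative control and baseline. Cells were primary rat cortical neurons grown on MEA plates and dosed from day 0 to day 12, treatment renewed on DIV 5 and 9.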

[12] = CCTE_Shafer_MEA_acute_LDH: CCTE's Lactate Dehydrogenase Assay for Cytotoxicity in the Neural Acute Assay, Shafer Lab (AID 2284086; active = hit-call score of the fitted dose curve at least 0.9, where 1 is the maximum;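 note: active means LDH release rises above DMSO vehicle level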)
Summary of the method: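 Released lactate dehydrogenase, read at 490 nm, indicated cytotoxicity after acute 40-min compound treatment of rat cortical neuron networks grown on 48-well MEA plates.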

[13] = CCTE_Shafer_MEA_dev_mutual_information_norm: CCTE's Neural Network Formation Assay for Mutual Information Normalization, Shafer Lab (AID 2284091);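 note: mutual information between electrodes summarised as area under curve across four recording days; potency is for a decrease in mutual information relative to DMSO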
Summary of the method: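 Developing rat cortical networks on 16-electrode MEA wells are treated throughout formation (DIV 0–12). Shared electrode information is recorded four times, converted to area-under-curve, and fitted for decreases against DMSO vehicle.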

[14] = CCTE_Shafer_MEA_dev_correlation_coefficient_mean: CCTE's Neural Network Formation Assay for Mean Correlation Coefficient, Shafer Lab (AID 2284093);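 note: well mean pairwise spike train correlation integrated as AUC over recording days 5 to 12; potency fitted for loss of correlation relative to DMSO vehicle wells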
Summary of the method: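 Read-out: well-mean correlation coefficient of spike trains between electrode pairs, collapsed over four recording days as trapezoidal area-under-the-curve. Developing rat cortical neuron networks grown on MEAs received test chemical continuously from plating.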

[15] = UKN2_HCS_IMR90_neural_migration: University of Konstanz (UKN) Leist Lab Neural Crest Cell Migration Assay in human induced IMR90 Pluripotent Stem Cells (UKN2) (AID 2284204); settings: actives raise or lower the signal
Summary of the method: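 Migration of human IMR90-derived neural crest cells into a stopper-defined gap is imaged after 24 h chemical treatment. Activity is fitted bidirectionally relative to DMSO.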

[16] = IUF_NPC1b_proliferation_BrdU_72hr: Leibniz Research Institute for Environmental Medicine (IUF) 72-hour Neural Progenitor Cell Bromodeoxyuridine (BrdU) Proliferation Assay (NPC1b) (AID 2284207)
Summary of the method: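 Proliferation of primary human neural progenitor cells: 72 h compound treatment at 37C, 5% CO2, pH 7.2-7.6, in EGF/FGF-containing medium. Readout is BrdU uptake (last 16 h) by chemiluminescent ELISA, normalised to DMSO.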

[17] = IUF_NPC1a_proliferation_area_72hr: Leibniz Research Institute for Environmental Medicine (IUF) 72-hour Neural Progenitor Cell Proliferation Area Assay (NPC1a) (AID 2284208)
Summary of the method: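 Read-out: increase in sphere area over 72 h by automated phase-contrast imaging, fitted in positive direction versus DMSO baseline. One hNPC sphere (0.25-0.35 mm) per well in EGF/FGF medium; growth-factor withdrawal served as positive control.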

[18] = IUF_NPC1_viability_72hr: Viability Assessment at 72 hours in the Leibniz Research Institute for Environmental Medicine (IUF) Neural Progenitor Cell Proliferation Assay (NPC1) (AID 2284209)
Summary of the method: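 Each well receives one 0.3 mm progenitor sphere from fetal brain cortex; test chemical is added at plating and left three days. Viability comes from alamar blue fluorescence, multiplexed with LDH and BrdU readouts in the same well.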

[19] = CCTE_Mundy_HCI_Cortical_Synap_Neur_Matur_NeuriteSpotCountPerNeuriteLength: CCTE's Synaptogenesis and Neurite Maturation Assay in rat cortical cells for Neurite Spot Count per Neurite Length, Mundy Lab (AID 2284210)
Summary of the method: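 Primary rat cortical neurons, compound exposure DIV 7–12, 288.33 h endpoint. Hoechst, anti-MAP2 and anti-synaptophysin labelling; neurite-associated puncta per neurite length scored by automated imaging relative to DMSO controls.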

[20] = CCTE_Mundy_HCI_Cortical_Synap_Neur_Matur_BPCount: CCTE's Synaptogenesis and Neurite Maturation Assay in rat cortical cells for Branch Point Count, Mundy Lab (AID 2284211)
Summary of the method: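 Branch point number is quantified by automated imaging of fluorescently labelled neurites and synapses in rat primary cortical neurons exposed from DIV 7 to DIV 12. Activity is analysed relative to DMSO negative control.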

[21] = CCTE_Mundy_HCI_Cortical_NOG_NeuriteCount: CCTE's Neurite Outgrowth Assay in rat cortical cells for Neurite Count, Mundy Lab (AID 2284212);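 note: cells fixed about two days after chemical exposure began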
Summary of the method: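 Neurite number per cell from high-content imaging of betaIII-tubulin immunostaining, with Hoechst nuclear counterstain.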

[22] = CCTE_Mundy_HCI_Cortical_NOG_NeuriteLength: CCTE's Neurite Outgrowth Assay in rat cortical cells for Neurite Length, Mundy Lab (AID 2284213);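 note: neurites imaged about 48 to 50 h after chemical exposure began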
Summary of the method: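 Neurite length was read by high-content imaging of βIII-tubulin-labelled neurites in rat primary cortical cultures. Activity was fitted relative to DMSO.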

[23] = CCTE_Mundy_HCI_Cortical_Synap_Neur_Matur_NeuriteLength: CCTE's Synaptogenesis and Neurite Maturation Assay in rat cortical cells for Neurite Length, Mundy Lab (AID 2284214)
Summary of the method: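 Neurite length in rat primary cortical cultures is imaged after MAP2, synaptophysin and Hoechst staining. Dosing starts DIV 7, ending DIV 12; DMSO serves as negative control and baseline.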

Measured: AC50

[Cd+2].[Cl-].[Cl-]
inactive: [9] | [12] | [17] | [18] | [19]
active: [1] 0.299 µM | [2] 0.208 µM | [3] 0.119 µM | [4] 0.0239 µM | [5] 0.26 µM | [6] 0.585 µM | [7] 50 µM | [8] 1.51 µM | [10] 50 µM | [11] 1.21 µM | [13] 0.178 µM | [14] 0.609 µM | [15] 0.88 µM | [16] 6.45 µM | [20] 1.38 µM | [21] 13.1 µM | [22] 12.4 µM | [23] 1.46 µM
